About 83,000 compounds went through this panel and 20% of them were active in at least one assay; those are over-represented in the sample as a whole.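 Negative percent growth values reflect cell death: -40 means 40% of the cells present at the start died, and -100 means all died.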 Calls of active or inactive are those of the source. Rule for the calls: active = growth percent below 10; inactive = the rest.
Columns and labels:
Assay in all cases: NCI-60 one-dose screen, 48 h (100 = growth as untreated, 0 = no growth, -100 = all killed)
Conditions in all cases: 10 µM unless noted
[1] = system: NCI-H23 lung
[2] = system: NCI-H226 lung
[3] = system: NCI-H322M lung
[4] = system: HOP-62 NSCLC
[5] = system: NCI-H460 lung
[6] = system: NCI-H522 lung
[7] = system: A549/ATCC NSCLC
[8] = system: 786-0 renal
[9] = system: COLO 205 colon
[10] = system: DU-145 prostate
[11] = system: K-562 leukemia
[12] = system: MALME-3M melanoma
[13] = system: MDA-MB-231 breast
[14] = system: SF-268 CNS
[15] = system: SF-295 CNS
[16] = system: SF-539 CNS
[17] = system: UACC-257 melanoma
[18] = system: M14 melanoma
[19] = system: HOP-92 NSCLC
[20] = system: RXF 393 renal

Measured: growth

CCCCn1c(O)c(N=Nc2nc(-c3cc4ccccc4oc3=O)cs2)c2cc(Br)ccc21
inactive: [1] 98.3% | [2] 99.2% | [3] 102% | [4] 110% | [5] 114% | [6] 101% | [7] 97.8% | [8] 106% | [9] 140% | [10] 108% | [11] 105% | [12] 105% | [13] 106% | [14] 97% | [15] 105% | [16] 103% | [17] 103% | [18] 112%

COCOc1cc2oc(C(=O)N[C@@H](Cc3ccccc3)C(O)C(=O)NCc3ccccc3)c(C)c(=O)c2cc1OCOC (stereo partly specified)
active: [2] -11.8% | [20] -23.7%
inactive: [1] 59.2% | [3] 97.7% | [4] 71.9% | [19] 14.4% | [6] 86.9% | [7] 58.9% | [8] 14.5% | [9] 109% | [10] 52.8% | [11] 90.4% | [12] 22.3% | [13] 20.7% | [14] 65.8% | [15] 89% | [16] 24.7% | [17] 61.1% | [18] 82.9%

COc1ccc2c(c1)C(=N/N=C(\C)c1ccc(OC)c(S(N)(=O)=O)c1)C(=O)N2
inactive: [1] 94.1% | [2] 89.3% | [3] 94% | [4] 89.1% | [19] 79% | [6] 84% | [7] 94% | [8] 97.9% | [9] 98.7% | [10] 105% | [11] 103% | [12] 93.7% | [13] 75.1% | [20] 80.4% | [14] 97.5% | [15] 86.4% | [16] 86.8% | [17] 96.7% | [18] 92.4%

NS(=O)(=O)c1ccc(-n2cc(-c3cccc(NC(=O)c4cc(Cl)cc(Cl)c4)c3)nn2)cc1
inactive: [1] 41.2% | [2] 105% | [3] 68.8% | [4] 51.2% | [5] 43.7% | [6] 75.5% | [7] 27.1% | [8] 79.9% | [9] 76.4% | [10] 74.6% | [12] 77.6% | [13] 54.1% | [20] 87.9% | [14] 43.1% | [15] 75.6% | [16] 70.1% | [17] 83.2% | [18] 52.4%

CC(C)CSc1nc(NCCc2c[nH]c3ccccc23)c(C#N)c(-c2ccc(Cl)cc2)n1
inactive: [1] 69.2% | [2] 51.3% | [3] 86.5% | [4] 49.3% | [19] 36.3% | [6] 68.7% | [7] 63% | [8] 67% | [9] 41% | [10] 67.1% | [11] 13.6% | [12] 81.9% | [13] 48.2% | [20] 31% | [14] 55% | [15] 66.4% | [16] 60.9% | [17] 85.8% | [18] 67.6%

Cc1ncsc1-c1ccc(CNC(=O)[C@@H]2C[C@@H](O)CN2C(=O)[C@@H](NC(=O)C2(F)CC2)C(C)(C)C)c(OCCOCCOCCOCCOc2nc(Nc3cc(S(C)(=O)=O)ccc3N[C@@H](c3cccc4c3OC(F)(F)O4)c3ncccc3Cl)nc(N3CCNCC3)n2)c1
inactive: [1] 85.3% | [2] 71.5% | [3] 82.3% | [4] 90.6% | [5] 87.3% | [6] 100% | [7] 103% | [8] 97.7% | [9] 89.8% | [10] 69% | [11] 23.1% | [12] 41.4% | [20] 65.3% | [14] 65.7% | [15] 101% | [16] 70.1% | [17] 94.4% | [18] 97.5%

CC(C)CCNC(=O)N/C(N)=N/c1nc2ccccc2s1
inactive: [1] 46.9% | [2] 52.1% | [3] 83.1% | [4] 73.6% | [5] 66.5% | [6] 54.2% | [7] 64.6% | [8] 80.9% | [9] 103% | [10] 66.4% | [11] 28.7% | [12] 77.1% | [20] 74.7% | [14] 72% | [15] 45.3% | [16] 56.8% | [17] 35.5% | [18] 79.6%

CCCCCCCCOc1cccc(S(=O)(=O)Nc2ccc(C)cc2C(=O)O)c1
inactive: [1] 96.3% | [2] 98.4% | [3] 94.5% | [4] 99.8% | [19] 80.1% | [6] 86.5% | [7] 84.2% | [8] 99.4% | [9] 112% | [10] 102% | [11] 83.8% | [12] 96% | [13] 105% | [20] 107% | [14] 99.2% | [15] 90% | [16] 97.6% | [17] 96.7% | [18] 100%

O=c1cc(-c2ccccc2)oc2cc(OCCCC[P+](c3ccccc3)(c3ccccc3)c3ccccc3)cc(O)c12
active: [1] -93% | [2] -29% | [3] -100% | [4] -63.6% | [5] -75.8% | [6] -81.9% | [7] -56% | [8] -69.5% | [9] -56.3% | [10] -94.8% | [11] -24.1% | [12] -88% | [13] -32.2% | [14] -59% | [15] -96.1% | [16] -95.7% | [17] -91% | [18] -70.1%

CCCCSc1nc(Nc2ccc(C(C)=O)cc2)c(C#N)c(-c2ccc(OC)cc2)n1
inactive: [1] 60.8% | [2] 31.3% | [3] 75.4% | [4] 73.9% | [5] 27.6% | [6] 87.8% | [7] 45.5% | [9] 82.3% | [10] 88.5% | [11] 69.6% | [12] 77.2% | [13] 60.6% | [14] 63.1% | [15] 47.6% | [16] 25.9% | [17] 104% | [18] 91.8%
active: [8] -12.4%

COc1cc(C2CC(c3cc(OC)c(OC)c(OC)c3)=Nc3c(N)nc(N)nc3N2)ccc1Oc1nc(NCCO)nc(N2CCOCC2)n1 (stereo unspecified)
inactive: [1] 95.8% | [2] 84.2% | [3] 86.2% | [4] 90.4% | [19] 103% | [6] 87.2% | [7] 99.2% | [8] 97.6% | [9] 110% | [10] 114% | [11] 91.1% | [12] 98.5% | [13] 102% | [20] 105% | [14] 93.8% | [15] 101% | [16] 97.5% | [17] 105% | [18] 102%

C=Cn1cc(C(=O)O)c(=O)c2cc(F)c(N3CCN(c4nccc(-c5nccs5)n4)CC3)cc21
inactive: [11] 11.4% | [14] 22%
active: [1] -60.5% | [2] -20.5% | [3] -14.5% | [4] -34.4% | [5] 9.63% | [6] -76.6% | [7] -34.3% | [8] -22.3% | [9] -61.5% | [10] -3.99% | [12] -29.2% | [20] -52.3% | [15] -26.4% | [16] -42.7% | [17] -27.3% | [18] -1.11%

CCCCSc1nc(NCCc2c[nH]c3ccccc23)c(C#N)c(-c2ccc(F)cc2)n1
inactive: [1] 82.3% | [2] 72.5% | [3] 86.3% | [4] 68.5% | [5] 25.7% | [6] 69% | [7] 74.5% | [8] 71.8% | [9] 57.8% | [10] 66.4% | [11] 22.2% | [12] 90.9% | [13] 52.2% | [20] 65.2% | [14] 54.9% | [15] 62.1% | [16] 65.2% | [17] 97.9% | [18] 65.9%

O=c1oc2ccccc2cc1-c1csc(N=Nc2c(O)[nH]c3ccc(Cl)cc23)n1
inactive: [1] 98.7% | [2] 98.3% | [3] 114% | [4] 101% | [5] 109% | [6] 98.7% | [7] 102% | [8] 86.3% | [9] 136% | [10] 98% | [11] 104% | [12] 96.2% | [13] 113% | [14] 82.1% | [15] 87.9% | [16] 94.2% | [17] 104% | [18] 109%

CN(C)CCn1c2ccccc2c2nc3ccc([N+](=O)[O-])cc3nc21
inactive: [3] 11.3% | [19] 28.9% | [20] 10.1% | [14] 24.7% | [18] 17.9%
active: [1] -9.77% | [2] -21.2% | [4] -19.3% | [6] -25.2% | [7] -50% | [8] 1.77% | [9] 3.88% | [10] 7.7% | [11] 8.19% | [12] -14.4% | [13] 5.52% | [15] 0.988% | [16] -2.27% | [17] -13.2%

CC1(c2cc3cc(Br)ccc3oc2=O)NC(=O)c2c(/C=C/C(=O)OC3CC4CCC3(C)C4(C)C)cccc2N1 (stereo unspecified)
inactive: [1] 79.1% | [2] 75.9% | [3] 81.2% | [4] 92.5% | [5] 73.6% | [6] 68.3% | [7] 54.6% | [8] 91.5% | [9] 88.7% | [10] 84.3% | [11] 28.4% | [12] 102% | [13] 98.2% | [20] 75.2% | [14] 82.8% | [15] 64% | [16] 96.8% | [17] 77% | [18] 86%
